# Measured values as given in PubChem BioAssay AID488969 (Vanderbilt High Throughput Screening Facility, 2010).
# Whole data set: some 110,000 compounds, median “z-score” near -0.1, cut for the highest 2% near 2. The sample as a whole holds a higher share of the highest values than the screen did. Activity calls are given as the source filed them.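 Rule for the calls: active = z-score in the third read window above 3 or below -3; inactive = the rest.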
# Molecular target: Metabotropic glutamate receptor 8 (Rattus norvegicus) (UniProt P70579)
# Assay: mGluR8 Gi/Go-coupled signaling modulation – cell-based, rat, thallium flux, HTS, primary screen (AID 488969)
# Settings: HEK293 rat mGluR8, GIRK (G protein-gated inwardly rectifying potassium channel) thallium flux, FluoZin2; at 10 µM; stronger effect = higher value; submaximal glutamate (EC20) added with thallium
# Metabotropic glutamate receptor 8 (Rattus norvegicus), sequence (P70579 whole entry, looked up): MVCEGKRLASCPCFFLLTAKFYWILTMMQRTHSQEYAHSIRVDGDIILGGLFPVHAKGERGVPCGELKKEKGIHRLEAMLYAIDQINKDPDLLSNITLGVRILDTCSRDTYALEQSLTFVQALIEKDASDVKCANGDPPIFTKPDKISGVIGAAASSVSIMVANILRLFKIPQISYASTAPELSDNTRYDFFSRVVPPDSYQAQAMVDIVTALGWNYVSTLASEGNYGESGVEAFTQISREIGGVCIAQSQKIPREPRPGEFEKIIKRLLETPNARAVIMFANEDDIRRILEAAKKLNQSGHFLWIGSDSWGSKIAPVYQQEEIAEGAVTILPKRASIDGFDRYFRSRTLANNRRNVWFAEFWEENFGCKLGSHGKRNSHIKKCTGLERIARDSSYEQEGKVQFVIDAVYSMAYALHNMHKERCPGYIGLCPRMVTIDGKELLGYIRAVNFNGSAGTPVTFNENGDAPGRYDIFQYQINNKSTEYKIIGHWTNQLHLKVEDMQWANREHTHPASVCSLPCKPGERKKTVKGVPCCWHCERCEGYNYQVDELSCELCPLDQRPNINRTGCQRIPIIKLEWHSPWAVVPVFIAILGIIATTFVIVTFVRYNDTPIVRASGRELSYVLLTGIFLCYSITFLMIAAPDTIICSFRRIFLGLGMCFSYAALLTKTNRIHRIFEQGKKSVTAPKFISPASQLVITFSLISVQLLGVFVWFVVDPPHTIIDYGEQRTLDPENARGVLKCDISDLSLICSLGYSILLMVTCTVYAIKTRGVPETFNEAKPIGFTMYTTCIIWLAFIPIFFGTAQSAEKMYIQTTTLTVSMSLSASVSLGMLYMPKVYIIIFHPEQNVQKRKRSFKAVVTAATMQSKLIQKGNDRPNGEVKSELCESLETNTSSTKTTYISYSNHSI
row,Structure (SMILES),z-score
1,S=C1NC(c2ccccc2)=NCN1c1ccccc1,0.145
2,O=C1CC(C(=O)Nc2ccccc2)C2(CCCCC2)O1 (centres undefined),-0.333
3,Cc1ccc(OCC(=O)NNC(=O)c2cccnc2)cc1,0.0457
4,CN(C(=O)COC(=O)c1ccccc1SCC(=O)NC1CCCCCCC1)C1CCS(=O)(=O)C1 (centres undefined),-0.32
5,CC(=O)Nc1cccc2c1C(=O)N(c1ccc(C)cc1)C2=O,0.845
6,Cc1ccc(NC(=O)CSCC#N)cc1Cl,-0.0832
7,Cc1[nH]n(-c2ccccc2)c(=O)c1/C=N/c1ccccn1,2.61
8,S=C(NCc1ccco1)Nc1cc(Cl)c(Cl)cc1Cl,0.256
9,Cc1cccc(NC(=O)NC(=S)NC(=O)c2ccccc2)c1,2.86
10,CCCCN(Cc1ccccc1)S(=O)(=O)c1cc(Br)cc2c1N(C(C)=O)C(C)C2 (centres undefined),2.82
11,O=C(CSc1nc2cc(Cl)ccc2s1)NC1CCCc2ccccc21 (centres undefined),-0.115
12,COc1ccc(C(=O)NC(=S)NC(C)C)cc1Br,1.79
13,Cc1ccc(S(=O)(=O)N2CCN(c3ccc(C(F)(F)F)cc3[N+](=O)[O-])CC2)cc1,-0.0811
14,Cc1cc(C)c(S(C)(=O)=O)c(Oc2ccccc2C)n1,-0.0363
15,COc1cccc(NC(=O)Nc2cccs2)c1,1.67
16,CCOc1ccc2nc(N3C(=O)/C(=C/c4ccccc4)NC3=S)sc2c1,3.66 (active)
17,COc1cc(/C=C(\C#N)C(N)=O)ccc1OS(=O)(=O)c1ccc(C)cc1,-0.309
18,CCOC(=O)c1cc(NC(=O)c2cc(C)on2)cc(C(=O)OCC)c1,-0.369
19,CC(C)(C)C(=O)CN1C(=O)C2(OCCO2)c2ccccc21,0.508
20,CCOc1ccc(C(C)=O)cc1N1C(=O)C2C3C=CC(C3)C2C1=O (centres undefined),-0.533
21,CC12CC3CC(C)(C1)CC(C(=O)NC(=S)N1CCCCC1)(C3)C2,8.62 (active)
22,Nc1nc2c(F)cccc2s1,-0.0918
23,O=P(CCNCc1ccco1)(c1ccccc1)c1ccccc1,0.267

row,Structure (SMILES),z-score
1,Cc1ccc(OC(=O)CCc2c(C)nc3ncnn3c2C)cc1,-0.382
2,O=C(NC(=S)N1CCOCC1)C12CC3CCC(CC(C3)C1)C2,0.454
3,CNC(=S)SCCOc1ccc(C)cc1,6.37 (active)
4,CC(=O)Nc1ccc(SCC(=O)c2cc(C)n(C)c2C)cc1,-0.0734
5,O=C(C1CCN(S(=O)(=O)c2cccnc2)CC1)N1CCCCC1,0.487
6,COC(=O)c1ccc(CSc2nnc(Nc3cccc(OC)c3)s2)o1,0.67
7,Cc1ccc2occ(-c3nn[nH]n3)c(=O)c2c1,0.366
8,CCc1nnc(NC(=O)CSc2nc(-c3ccc(F)cc3)cc(-c3ccccc3)c2C#N)s1,2.35
9,O=C(CCNS(=O)(=O)c1ccc2c(c1)CCC(=O)N2)NCc1cccnc1,-0.489
10,Cc1nc2sccc2c(=O)n1-c1cccc(Cl)c1,-0.144
11,O=C(COc1ccc(Cl)cc1Cl)Nc1ccccn1,1.52
12,O=C(NCCCCNC(=O)c1cccnc1)c1cccnc1,8.98 (active)
13,CCc1cc(C(=O)NNC(=S)Nc2ccccc2C)cs1,1.47
14,CCn1c(C(=O)N2CCC(C(=O)N3CCN(c4ccccn4)CC3)CC2)cc2sccc21,0.181
15,CC(C)(C)S(=O)c1cccs1 (centres undefined),0.555
16,CC(=O)c1ccc(N2CCN(C(=S)Nc3cccc(Cl)c3)CC2)cc1,-0.152
17,CCOC(=O)NC(Nc1ccc(S(N)(=O)=O)cc1)(C(=O)OCC)C(F)(F)F (centres undefined),0.00287
18,CCCCCc1nnc(NC(=O)Cc2cccs2)s1,12.3 (active)
19,CC1CN(C(=O)CSc2nc(-c3ccc(F)cc3)cs2)CC(C)O1 (centres undefined),-0.898
20,O=C(O)c1ccccc1NS(=O)(=O)c1cccc(C(F)(F)F)c1,-0.814
21,CCCCn1c(SCC(=O)NC(C)CC)nc2ccc(N3CCOCC3)cc2c1=O (centres undefined),0.126
22,CC(=O)N1c2ccccc2C(C)(c2ccccc2)CC1(C)C (centres undefined),-0.236
23,COc1cc(C(=O)Nc2ccc(Oc3ncnc4sc(-c5ccccc5)cc34)cc2)cc(OC)c1OC,0.344

row,Structure (SMILES),z-score
1,CC(=O)Nc1ccc(Oc2cc(C#N)c(C#N)cc2N2CCCCCC2)cc1,1.3
2,O=C(COc1ncnc2ccc(Br)cc12)NCc1ccc2c(c1)OCO2,-0.00987
3,CCNC(=S)NNC(=O)c1cccs1,-0.146
4,COc1ccc2cc(C(c3nnnn3C3CCCCC3)N3CCCCCC3)c3nnnn3c2c1 (centres undefined),-0.929
5,CCOC(=O)c1ccc(NC(=O)CCNC(=O)c2ccc([N+](=O)[O-])cc2)cc1,-0.327
6,COc1ccc(C2CC(c3ccc(Cl)cc3Cl)Nc3nc(N)nn32)cc1 (centres undefined),1.46
7,Cc1c(NC(=O)C(=O)/C=C(/O)c2ccccc2)c(=O)n(-c2ccccc2)n1C,-0.309
8,CCOC(=O)C1CCCN(C(=O)CSc2nccn2C)C1 (centres undefined),2.87
9,O=C(COC(=O)c1ccco1)Nc1nc2ccccc2s1,0.111
10,COc1ccc(CCN2C(=O)CC(C(N)=O)SC2=Nc2ccccc2)cc1OC (centres undefined),1.15
11,O=c1c2cc(Br)ccc2[nH]c(=S)n1Cc1cccnc1,1.87
12,O=C(NC(=S)Nc1ccc2[nH]ncc2c1)c1ccccc1,-0.139
13,Cc1ccc(-n2c(SCC(N)=O)nnc2-c2ccccn2)cc1,2.09
14,Cc1ccc2c(CC(=O)NC3CCCc4ccccc43)coc2c1 (centres undefined),4.11 (active)
15,O=C(COc1ccccc1)N1CCc2ccccc21,-0.0743
16,Clc1ccc(/C=N/Nc2nnc(Cl)c3ccccc23)cc1,0.242
17,COc1cccc(-c2nc(=S)c3c(n2Cc2ccco2)CCCC3)c1,0.708
18,Cc1cccc(C(=O)NC(=S)NNC(=O)c2ccc(Cl)cc2)c1,6.22 (active)
19,S=C(N/N=C1\C2CN3CCN(C2)CC1(c1ccccc1)C3)Nc1ccccc1,0.425
20,Nc1n[nH]c(-c2ccccc2)n1,0.189
21,CN(C)S(=O)(=O)c1cc(C(=O)O)c(NC2CCCCC2)cc1Cl,-2.9
22,CCOc1cc(C2NN=C(c3ccccc3)S2)ccc1OCc1ccccc1Cl (centres undefined),0.78
23,Cc1ccc(Cn2nnc3c(=O)[nH]c(C4CCN(S(=O)(=O)c5cc(C)ccc5C)CC4)nc32)cc1,0.616

row,Structure (SMILES),z-score
1,CC(Oc1ccc(Cl)cc1)C(=O)NNC(=S)NC(=O)c1ccco1 (centres undefined),5.62 (active)
2,O=C(Cn1cnc2c(nnn2Cc2ccc(F)cc2)c1=O)N1CCCCC1,0.251
3,Cc1ccc(/C=N/NC(=S)NC(C)C)o1,-0.11
4,Cc1cc(-c2n[nH]c(=S)n2/N=C/c2ccc(C)s2)n[nH]1,-0.0648
5,COc1cccc(C2CC(c3ccc(Cl)cc3)n3nc(N)nc3N2)c1 (centres undefined),0.802
6,CCOC(=O)c1cc(OC(=O)c2cccnc2)n(-c2ccccc2)n1,-0.265
7,CCCCN1C2=NCCCN2c2ccccc21,-0.957
8,Clc1ccccc1CSc1nnc(-c2ccccn2)n1Cc1ccco1,0.314
9,CCn1c(=N)c(C(N)=O)cc2c(=O)n3cccc(C)c3nc21,-1.13
10,Cc1[nH]n(-c2ccc(Cl)cc2)c(=O)c1/C=N/c1nnc(-c2ccccc2)s1,8.81 (active)
11,O=C(CSC1=Nc2ccccc2C2=NC(CC(=O)NCc3ccco3)C(=O)N12)NCC1CCCO1 (centres undefined),-0.919
12,C=CCNC(=O)CSc1cc([N+](=O)[O-])cc(S(=O)(=O)Cc2ccccc2)c1,0.665
13,CCCc1ncc(C(O)c2cccc3ccccc23)n1C (centres undefined),0.327
14,O=C(NC(=S)N1CCOCC1)C12CCC3CC(CC(C3)C1)C2,0.411
15,O=C(CSc1ncnc2ccccc12)N1CCN(c2ccccc2)CC1,-0.0217
16,O=C(NCCc1ccc(Cl)cc1)C1CCCN(S(=O)(=O)c2cnc[nH]2)C1 (centres undefined),0.0211
17,CCOc1ccccc1Nc1nnc(C)c(=O)[nH]1,-0.155
18,Cc1cc2c(cc1C)NC(=O)CC(C(F)(F)C(F)(F)C(F)(F)F)=N2,-0.139
19,O=[N+]([O-])c1ccc(COc2cccc(CNc3ccc(Br)cc3)c2)cc1,0.133
20,CC(C)COC(=O)CCNc1n[nH]c(=O)[nH]c1=O,0.184
21,CSc1nc2ccc(NC(=O)c3nn(C(C)C)c(=O)c4ccccc34)cc2s1,-0.391
22,CC(C)N(Cc1nc(-c2ccccc2)no1)C(=O)CCCN1C(=O)c2ccccc2C1=O,-0.305
23,O=C(c1ccccc1)c1ccc(OCC(O)CN2CCN(S(=O)(=O)N3CCCCC3)CC2)cc1 (centres undefined),0.198

row,Structure (SMILES),z-score
1,O=C(COc1ccc(S(=O)(=O)NC2CCCCC2)cc1Cl)NCc1cccnc1,-0.567
2,Cc1ccc2c(c1)c1c(n2CC(O)Cn2c(C)nc3ccccc32)CCCC1 (centres undefined),-0.427
3,CN1C(=O)COc2ccc(C(=O)c3oc4ccccc4c3-c3cnc4c(c3)COc3ccccc3-4)cc21,-0.142
4,CN(C(=O)c1ccccc1Cl)C1CCCCC1,0.549
5,COc1ccc2nc(NC(=O)c3cccc(-c4cc5ccccc5oc4=O)c3)sc2c1,0.372
6,CSc1nc(N(C)C)nc(N2CC(=O)N(CCNS(=O)(=O)c3ccc(C)cc3)C2=N)n1,-0.172
7,C/C(=N\NC(=S)Nc1ccc(F)cc1)c1ccc2c(c1)OCCO2,6.87 (active)
8,O=C(NC(=S)N1CCOCC1)c1ccc([N+](=O)[O-])cc1,0.875
9,Cc1nnc(SCC(=O)N2c3ccccc3C(C)(c3ccccc3)CC2(C)C)s1 (centres undefined),0.611
10,O=C(NCc1cccs1)Nc1cccc(Cl)c1,0.43
11,Cc1cc(NC(=O)COC(=O)c2cccc(OCc3ccccc3)c2)no1,0.388
12,O=C(N/N=C1/C(=O)c2cccc3cccc1c23)c1ccc(Cl)cc1,3.2 (active)
13,CN1CCN(S(=O)(=O)c2ccc(NC(=S)NC(=O)c3ccccc3)cc2)CC1,0.103
14,Cc1cccc(C)c1-n1c(C)cc(/C=N/NC(=O)c2ccncc2)c1C,0.0638
15,C=CCn1c(SCc2ccccc2)nc(O)cc1=O,2.19
16,CCOCCCNC(=O)/C(C#N)=C/c1ccc(-c2ccc(S(=O)(=O)N3CCOCC3)cc2)o1,2.32
17,COC(=O)CN1C(=O)CSc2ncccc21,0.767
18,COc1cccc(NC(=O)c2ocnc2C)c1,-0.0866
19,CC1(C)Cc2c(sc3[nH]c(=S)n(Cc4ccco4)c(=O)c23)CO1,8.31 (active)
20,CCN(CC)C(=S)NC(=O)c1ccc(Cl)cc1Cl,2.95
21,CN(C)S(=O)(=O)c1cccc(NC(=O)COC(=O)CCC(=O)c2ccc(F)cc2)c1,-0.326
22,CC(C)C(=O)Nc1nnn(C)n1,9.51 (active)
